Experimental data as given in article PMC11006913.

biological target: VAX1 (Homo sapiens, UniProt Q5SQQ9 86-172, T142I); experiment: PBM; 200 nM protein, PBS; conditions: dsDNA, one strand shown
Sequence (Q5SQQ9 86-172 T142I): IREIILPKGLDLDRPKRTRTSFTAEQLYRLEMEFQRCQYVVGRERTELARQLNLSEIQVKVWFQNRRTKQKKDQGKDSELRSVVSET

Sequence	binding signal
GGGAGCCC	7.09 upbm affinity estimate (log intensity, higher = more binding, comparable within an allelic series)
CTCATTAC	12.7 upbm affinity estimate (log intensity, higher = more binding, comparable within an allelic series)
TCATTAGA	12.5 upbm affinity estimate (log intensity, higher = more binding, comparable within an allelic series)
GTAATGAC	12.3 upbm affinity estimate (log intensity, higher = more binding, comparable within an allelic series)
GCTCATTA	12.8 upbm affinity estimate (log intensity, higher = more binding, comparable within an allelic series)

biological target: HOXA2 (Homo sapiens, UniProt O43364 129-215, Y150S); experiment: PBM; 200 nM protein, PBS; conditions: dsDNA, one strand shown
Sequence (O43364 129-215 Y150S): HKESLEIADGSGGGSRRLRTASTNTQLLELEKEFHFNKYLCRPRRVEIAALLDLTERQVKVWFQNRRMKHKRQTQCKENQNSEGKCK

Sequence	binding signal
AGAGCCCC	10.3 upbm affinity estimate (log intensity, higher = more binding, comparable within an allelic series)
AGAATTAT	10.7 upbm affinity estimate (log intensity, higher = more binding, comparable within an allelic series)
CAATCACA	10.8 upbm affinity estimate (log intensity, higher = more binding, comparable within an allelic series)
GGGAGCCC	10.5 upbm affinity estimate (log intensity, higher = more binding, comparable within an allelic series)
AGTTAACG	10.7 upbm affinity estimate (log intensity, higher = more binding, comparable within an allelic series)
GCAACCCC	10.4 upbm affinity estimate (log intensity, higher = more binding, comparable within an allelic series)
CTGATTAA	10.8 upbm affinity estimate (log intensity, higher = more binding, comparable within an allelic series)
CTACGCCC	10.5 upbm affinity estimate (log intensity, higher = more binding, comparable within an allelic series)
AATCAGCT	10.7 upbm affinity estimate (log intensity, higher = more binding, comparable within an allelic series)
GGATATTA	10.8 upbm affinity estimate (log intensity, higher = more binding, comparable within an allelic series)
CCCCCACC	10.3 upbm affinity estimate (log intensity, higher = more binding, comparable within an allelic series)
GGTAACGA	10.8 upbm affinity estimate (log intensity, higher = more binding, comparable within an allelic series)
CTCATTAC	10.8 upbm affinity estimate (log intensity, higher = more binding, comparable within an allelic series)
GGAGGCGA	10.4 upbm affinity estimate (log intensity, higher = more binding, comparable within an allelic series)
ACTAATGC	10.7 upbm affinity estimate (log intensity, higher = more binding, comparable within an allelic series)
AATTGCTC	10.6 upbm affinity estimate (log intensity, higher = more binding, comparable within an allelic series)
ACACTAAT	10.9 upbm affinity estimate (log intensity, higher = more binding, comparable within an allelic series)
TCATTAGA	10.6 upbm affinity estimate (log intensity, higher = more binding, comparable within an allelic series)
CCTGCCAC	10.6 upbm affinity estimate (log intensity, higher = more binding, comparable within an allelic series)

Sequence	binding signal
AACCTAAT	10.6 upbm affinity estimate (log intensity, higher = more binding, comparable within an allelic series)
GTAATGAC	10.8 upbm affinity estimate (log intensity, higher = more binding, comparable within an allelic series)
CATTATGG	10.7 upbm affinity estimate (log intensity, higher = more binding, comparable within an allelic series)
TACTTTAA	10.8 upbm affinity estimate (log intensity, higher = more binding, comparable within an allelic series)
CGTCATTA	10.8 upbm affinity estimate (log intensity, higher = more binding, comparable within an allelic series)
CGAGAGGC	10.4 upbm affinity estimate (log intensity, higher = more binding, comparable within an allelic series)
CTACATTA	10.8 upbm affinity estimate (log intensity, higher = more binding, comparable within an allelic series)
CGATTACA	10.7 upbm affinity estimate (log intensity, higher = more binding, comparable within an allelic series)
CTGGGGCC	10.3 upbm affinity estimate (log intensity, higher = more binding, comparable within an allelic series)
CCCCCCCG	10.2 upbm affinity estimate (log intensity, higher = more binding, comparable within an allelic series)
AAGGCCCC	10.3 upbm affinity estimate (log intensity, higher = more binding, comparable within an allelic series)
CAGCCACG	10.4 upbm affinity estimate (log intensity, higher = more binding, comparable within an allelic series)
GAGCCCGC	10.4 upbm affinity estimate (log intensity, higher = more binding, comparable within an allelic series)
AACCGGGC	10.3 upbm affinity estimate (log intensity, higher = more binding, comparable within an allelic series)
CCACCCCC	10.4 upbm affinity estimate (log intensity, higher = more binding, comparable within an allelic series)
CCCCCTCC	10.1 upbm affinity estimate (log intensity, higher = more binding, comparable within an allelic series)
CCCCCGTC	10.3 upbm affinity estimate (log intensity, higher = more binding, comparable within an allelic series)
GCTCATTA	10.5 upbm affinity estimate (log intensity, higher = more binding, comparable within an allelic series)
ACCTCGCC	10.4 upbm affinity estimate (log intensity, higher = more binding, comparable within an allelic series)

biological target: HOXA2 (Homo sapiens, UniProt O43364 129-215); experiment: PBM; 200 nM protein, PBS; conditions: dsDNA, one strand shown
Sequence (O43364 129-215): as the sequence (O43364 129-215 Y150S) above, with S22Y counted along it

Sequence	binding signal
AGAGCCCC	7.25 upbm affinity estimate (log intensity, higher = more binding, comparable within an allelic series)
AGAATTAT	9.68 upbm affinity estimate (log intensity, higher = more binding, comparable within an allelic series)
CAATCACA	9.4 upbm affinity estimate (log intensity, higher = more binding, comparable within an allelic series)
GGGAGCCC	7.35 upbm affinity estimate (log intensity, higher = more binding, comparable within an allelic series)
AGTTAACG	9.96 upbm affinity estimate (log intensity, higher = more binding, comparable within an allelic series)
GCAACCCC	7.17 upbm affinity estimate (log intensity, higher = more binding, comparable within an allelic series)
CTGATTAA	11.5 upbm affinity estimate (log intensity, higher = more binding, comparable within an allelic series)
CTACGCCC	7.38 upbm affinity estimate (log intensity, higher = more binding, comparable within an allelic series)
AATCAGCT	9.77 upbm affinity estimate (log intensity, higher = more binding, comparable within an allelic series)
GGATATTA	10.6 upbm affinity estimate (log intensity, higher = more binding, comparable within an allelic series)
CCCCCACC	6.86 upbm affinity estimate (log intensity, higher = more binding, comparable within an allelic series)
GGTAACGA	10 upbm affinity estimate (log intensity, higher = more binding, comparable within an allelic series)
CTCATTAC	12.3 upbm affinity estimate (log intensity, higher = more binding, comparable within an allelic series)
GGAGGCGA	7.38 upbm affinity estimate (log intensity, higher = more binding, comparable within an allelic series)
ACTAATGC	10.5 upbm affinity estimate (log intensity, higher = more binding, comparable within an allelic series)
AATTGCTC	10.2 upbm affinity estimate (log intensity, higher = more binding, comparable within an allelic series)
ACACTAAT	11.3 upbm affinity estimate (log intensity, higher = more binding, comparable within an allelic series)
TCATTAGA	12.1 upbm affinity estimate (log intensity, higher = more binding, comparable within an allelic series)
CCTGCCAC	7.12 upbm affinity estimate (log intensity, higher = more binding, comparable within an allelic series)
AACCTAAT	10.3 upbm affinity estimate (log intensity, higher = more binding, comparable within an allelic series)

Sequence	binding signal
GTAATGAC	12.1 upbm affinity estimate (log intensity, higher = more binding, comparable within an allelic series)
CATTATGG	10.9 upbm affinity estimate (log intensity, higher = more binding, comparable within an allelic series)
TACTTTAA	9.6 upbm affinity estimate (log intensity, higher = more binding, comparable within an allelic series)
CGTCATTA	12.3 upbm affinity estimate (log intensity, higher = more binding, comparable within an allelic series)
CGAGAGGC	7.01 upbm affinity estimate (log intensity, higher = more binding, comparable within an allelic series)
CTACATTA	10.8 upbm affinity estimate (log intensity, higher = more binding, comparable within an allelic series)
CGATTACA	9.9 upbm affinity estimate (log intensity, higher = more binding, comparable within an allelic series)
CTGGGGCC	7.16 upbm affinity estimate (log intensity, higher = more binding, comparable within an allelic series)
CCCCCCCG	7.13 upbm affinity estimate (log intensity, higher = more binding, comparable within an allelic series)
AAGGCCCC	7.19 upbm affinity estimate (log intensity, higher = more binding, comparable within an allelic series)
CAGCCACG	7.24 upbm affinity estimate (log intensity, higher = more binding, comparable within an allelic series)
GAGCCCGC	7.5 upbm affinity estimate (log intensity, higher = more binding, comparable within an allelic series)
AACCGGGC	7.35 upbm affinity estimate (log intensity, higher = more binding, comparable within an allelic series)
CCACCCCC	6.98 upbm affinity estimate (log intensity, higher = more binding, comparable within an allelic series)
CCCCCTCC	6.89 upbm affinity estimate (log intensity, higher = more binding, comparable within an allelic series)
CAGTTAAG	8.89 upbm affinity estimate (log intensity, higher = more binding, comparable within an allelic series)
CCCCCGTC	7.2 upbm affinity estimate (log intensity, higher = more binding, comparable within an allelic series)
GCTCATTA	12.5 upbm affinity estimate (log intensity, higher = more binding, comparable within an allelic series)
ACCTCGCC	6.93 upbm affinity estimate (log intensity, higher = more binding, comparable within an allelic series)
